The values that follow come from PubChem BioAssay (NCATS).

Structures are written as SMILES. Results filed as inconclusive are left out. Unmarked numbers belong to inactive results. Calls follow the shape of the dose curve; as a rule, active = well fitted cell-killing curve with a large enough effect; inconclusive = small, poorly fitted or top-dose-only effect; inactive = no such curve, though single readings can be large or run the other way. Numbered stars: 1 amine (or outer) side, 2 acyl side, 3 side chain; on linkers, the order of the positions; unused ones are H or OH. Bridge positions count the residues as written; N and C are the ends. Square brackets hold non-standard residues; d marks the D form. Peptide text beside a SMILES is read from it. I, II: the chains in the order shown. Actinocin(9to1) = Cc1c2oc3c(C)ccc(C(=O)[*:1])c3nc-2c(C(=O)[*:2])c(N)c1=O; NMeV = CN[C@H](C(=O)O)C(C)C; Sar = CNCC(=O)O
% is scaled to controls: 0 for no effect and ±100 for the full control effect.

This assay is described as follows: qHTS of pediatric cancer cell lines to identify multiple opportunities for drug repurposing: Primary screen for Rh30 cells (AID 1347107). Also: nearly all actives have a fitted effect of over 75% in size. The following applies: Rh30 rhabdomyosarcoma viability, CellTiter-Glo luminescence, 48 h; series mostly up to 46 µM; activity change, negative = cytotoxic: at the top concentration. From the text: Drug repurposing or repositioning has been offered as a strategy for drug development in oncology programs. This approach has special potential for childhood cancers and other rare or orphan diseases, where the expected return on new drug development has been a disincentive to pharmaceuticals.
In this project we exploit the poly-pharmacology of drugs to discover new indications via phenotypic screening of a panel of 19 well-characterized cell lines derived from solid tumors seen in children and adolescents. The goal is to identify approved drugs with previously unrecognized anticancer properties that has the potential to reveal new mechanisms and biological processes involved in carcinogenesis or drug resistance. We employed a titration-based paradigm (quantitative high-throughput screening or qHTS), where all compounds were tested at multiple concentrations for their effect on cell viability. Concentration-response curves (CRCs) were derived directly from the primary screen, and both potency and efficacy values were used to identify compounds with robust bioactivity profiles. We screened the NIH Chemical Genomics Center (NCGC) Pharmaceutical Collection (NPC) and Mechanism Interrogation Plate (MIPE) small molecule collections of approved and investigational compounds against these cell lines; and measured metabolically active cells after 48 hours of compound treatment as a proxy for cell viability.
Assay Submitter: Nathalia J. Martinez, National Center for Advancing Translational Sciences, National Institutes of Health, Rockville, MD, USA; email: natalia.martinez@nih.gov
[1] Shen, M et al. Quantitative high-throughput phenotypic screening of pediatric cancer cell lines identifies multiple opportunities for drug repurposing. Oncotarget 2017 Dec 19;9(4):4758-4772. PMID 29435139.
The cells were obtained from University of North Carolina (UNC), Pediatric Preclinical Testing Program (PPT), and Coriell Institute (CI).
qHTS cell viability assay:
Cells were assayed in growth media at a density of 500-1,000 cells/well. Five microliters of cells were dispensed into 1,536-well, white, solid-bottom, TC-treated plates (Greiner Bio One) using a multidrop dispenser and incubated at 37 degrees C, 5% CO2, under a humidified atmosphere for 5 hours. Twenty-three nanoliters of compounds and controls (neutral control DMSO or positive control bortezomib at final concentration of 2.3 µM) were subsequently transferred by Kalypsys pintool. For primary screens, the MIPE collection was tested at 11-point dilutions (final concentrations range from 0.78 nM to 46 µM) and the NPC collection at 8-point dilutions (final concentrations range from 0.59 nM to 46 µM). Compounds tested in follow-up screens were assayed at 11-point dilutions. Cells were incubated for 48 hours, followed by addition of 3 µL of CellTiter-Glo (Promega). After a 15 min incubation at room temperature, samples were analyzed for luminescence intensity using a ViewLux High-throughput CCD imager equipped with clear filters.
`C=C1C(=C/C=C2\CCC[C@]3(C)[C@@H]([C@H](C)/C=C/[C@@H](O)C4CC4)CC[C@@H]23)C[C@@H](O)C[C@@H]1O`: the “activity change, negative = cytotoxic” value was 11.2%. Consider `CN1CCN(CCCN2c3ccccc3Sc3ccc(S(=O)(=O)N(C)C)cc32)CC1`, for which the “activity change, negative = cytotoxic” value is 27.4%. Next, `CC1(C)O[C@@H]2C[C@H]3[C@@H]4C[C@H](F)C5=CC(=O)C=C[C@]5(C)[C@H]4[C@@H](O)C[C@]3(C)[C@]2(C(=O)CO)O1`: -2.9%; `COc1cccc(OC)c1C(=O)N[C@@H]1C(=O)N2[C@@H]1SC(C)(C)[C@@H]2C(=O)O`: 24.3%; `Cc1cc2c(cc1CC(=O)c1sccc1S(=O)(=O)Nc1onc(C)c1Cl)OCO2`: 15.1%.

Turning to `NCCCC[C@H](N[C@@H](CCc1ccccc1)C(=O)O)C(=O)N1CCC[C@H]1C(=O)O`, the “activity change, negative = cytotoxic” value is 20.6%. Next, `NC(=NCCCCCCN=C(N)/N=C(\N)Nc1ccc(Cl)cc1)/N=C(\N)Nc1ccc(Cl)cc1`: -16.6%; `CC(C)=CCC1C(=O)N(c2ccccc2)N(c2ccccc2)C1=O`: 4.07%; `CN(C)CCCOc1nn(Cc2ccccc2)c2ccccc12`: -2.9%. As for `CC(=O)OCC(=O)[C@@]1(OC(C)=O)[C@@H](C)C[C@H]2[C@@H]3C[C@H](F)C4=CC(=O)C=C[C@]4(C)[C@@]3(F)[C@@H](O)C[C@@]21C`, the “activity change, negative = cytotoxic” value is 11.8%. On to `CN(C)CC/C=C1/c2ccccc2COc2ccc(CC(=O)O)cc21`, for which the “activity change, negative = cytotoxic” value was 13.6%.

On to `Cc1ccc(C(=O)C(C)CN2CCCCC2)cc1` (stereo not given), for which the “activity change, negative = cytotoxic” value is 11.6%. In the case of `COc1cc(-c2ccc(=O)[nH]n2)ccc1OC(F)F` it was -0.846%.

In the case of `C[C@@H](CN(C)C)CN1c2ccccc2Sc2ccccc21`, the “activity change, negative = cytotoxic” value is 13.9%. In the case of `O=C1OC2(c3ccc(O)cc3Oc3cc(O)ccc32)c2ccccc21` it was 9.99%; in that of `NCCc1ccn[nH]1`, 21.8%; in that of `CCN1CCCC1=O`, 22.2%. In the case of `COc1ccc(CN2CCN(C(c3ccc(F)cc3)c3ccc(F)cc3)CC2)c(OC)c1OC` it was -2.03%; in that of `Cc1c2oc3c(C)ccc(C(=O)N[C@@H]4C(=O)N[C@H](C(C)C)C(=O)N5CCC[C@H]5C(=O)N(C)CC(=O)N(C)[C@@H](C(C)C)C(=O)O[C@@H]4C)c3nc-2c(C(=O)N[C@@H]2C(=O)N[C@H](C(C)C)C(=O)N3CCC[C@H]3C(=O)N(C)CC(=O)N(C)[C@@H](C(C)C)C(=O)O[C@@H]2C)c(N)c1=O` (I: T[dV]P[Sar][NMeV] / II: T[dV]P[Sar][NMeV]; ester I:1-I:C, II:1-II:C; linker I:N-II:N via Actinocin(9to1)), 5.39%. In the case of `CC(=O)OCC(=O)[C@@]12OC(C)(C)O[C@@H]1C[C@H]1[C@@H]3C[C@H](F)C4=CC(=O)C=C[C@]4(C)[C@@]3(F)[C@@H](O)C[C@@]12C` it was 14.8%; in that of `CCN(CC)CCNC(=O)COc1ccc(Cl)cc1`, 30.9%. As to `COc1cc2c(cc1OC)C(C(C(=O)N(CCc1ccc(OC)c(OC)c1OC)CCc1ccc(OC)c(OC)c1OC)c1ccccc1)=NCC2` (stereo not given), the “activity change, negative = cytotoxic” value was 1.09%. In the case of `CC(C)(Oc1ccc(Cl)cc1)C(=O)O` it was 15.4%; in that of `CN(C(=O)CN(CCO)CC(=O)N(C)C(C)(C)Cc1ccccc1)C(C)(C)Cc1ccccc1`, 11.4%; in that of `C#C[C@]1(OC(C)=O)CC[C@H]2[C@@H]3CCC4=C[C@@H](OC(C)=O)CC[C@@H]4[C@H]3CC[C@@]21C`, 13.4%. As for `O=C(OCC(O)CO)c1ccccc1Nc1ccnc2cc(Cl)ccc12` (stereo not given), the “activity change, negative = cytotoxic” value is -0.0723%. Next, `CC(=O)Oc1ccc2c(c1)CC[C@@H]1[C@@H]2CC[C@]2(C)[C@@H](O)CC[C@@H]12`: 8.64%. In the case of `C=C(CC)C(=O)c1ccc(OCC(=O)O)c(Cl)c1Cl`, the “activity change, negative = cytotoxic” value is 6.23%. Next, `OC[C@H]1O[C@H](O[C@]2(CCl)O[C@H](CCl)[C@@H](O)[C@@H]2O)[C@H](O)[C@@H](O)[C@H]1Cl`: 11%; `CC(=O)c1ccc2c(c1)N(CCCN1CCC(CCO)CC1)c1ccccc1S2`: 15.7%; `CCOC(=O)[C@H](CCc1ccccc1)N[C@@H](C)C(=O)N1Cc2ccccc2C[C@H]1C(=O)O`: 5.31%. Next, `CN(C)/N=N/c1nc[nH]c1C(N)=O`: 6.65%; `C[C@@H]1C[C@H]2[C@@H]3C[C@H](F)C4=CC(=O)C(Cl)=C[C@]4(C)[C@@]3(F)[C@@H](O)C[C@]2(C)[C@@]1(O)C(=O)CO`: 6.63%.

`CCOc1ccc(Cc2nccc3cc(OCC)c(OCC)cc23)cc1OCC`: the “activity change, negative = cytotoxic” value is -6.62%. In the case of `O=C(O)CCCCC(=O)O` it was 26.8%; in that of `CC(=O)Oc1ccc(C(c2ccc(OC(C)=O)cc2)c2ccccn2)cc1`, -8.11%. Next, `NC(CO)(CO)CO`: 20.1%. Next, `N[C@@H](CCC(=O)N[C@@H](CS)C(=O)NCC(=O)O)C(=O)O`: 18.9% [at 16.1 µM]; `C=CCc1ccc(O)c(OC)c1`: 17.1%; `C[C@]12CCC(=O)C=C1CC[C@H]1[C@@H]3CC[C@](O)(C(=O)CO)[C@@]3(C)C[C@H](O)[C@@]12F`: 19.7%.
